Usually inhibition stands for the change of the read-out against control, counted positive when it falls.

Consider 100 compounds from PubChem BioAssay AID2018 (Sanford-Burnham Center for Chemical Genomics, 2009).

Hit rate of the full screen: of about 1,200 compounds, about 600 (50%) were called active. So high a share suggests a set chosen from earlier hits. The list shows a part of the results. Measured potencies and affinities stand elsewhere. Values without a mark were called inactive. Cut-off read from the data, not from the text of the source: active = inhibition above about 42%; inactive = the rest.

Sequence of SUMO-conjugating enzyme UBC9 (Homo sapiens) (P63279 whole entry, looked up): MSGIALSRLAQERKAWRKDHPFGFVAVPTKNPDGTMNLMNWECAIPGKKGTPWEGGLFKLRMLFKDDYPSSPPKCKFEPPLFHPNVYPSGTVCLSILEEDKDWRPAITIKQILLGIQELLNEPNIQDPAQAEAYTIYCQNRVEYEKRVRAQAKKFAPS

The test concerns the target SUMO-conjugating enzyme UBC9 (Homo sapiens) (UniProt P63279). Put plainly: SUMOylation inhibitor hit validation, confirmation, SUMOylation inhibitor project, biochemical, AlphaScreen (AID 2018). The note with it: AlphaScreen in vitro SUMOylation assay; at 35 µM; stronger effect = higher value. A general note: Bead proximity is the source of the signal in Alpha formats.
Regarding `CC1N(C)c2cccc3cccc(c23)N1C`, the inhibition was 49.8% (active).
For the compound `CCOc1cc(/C=C2\C(=O)N(c3ccc(C(N)=O)cc3)N=C2C)ccc1OC(=O)c1cccs1`, the inhibition is 81.1% (active).
The same measure for `O=C(c1cccn2c(=O)c3cc4ccccc4cc3nc12)N1CCN(c2ccccc2)CC1`: 27.6%; for `O=C(O)c1ccc(N2N=C(c3ccccc3)CC2c2ccccc2)cc1` (stereo not given): -14.9%.
The same measure for `COCCCNC(=O)c1cccn2c(=O)c3cc4ccccc4cc3nc12`: 16.5%; for `Cc1[nH]n(-c2ccccc2)c(=O)c1C(c1ccc(C(=O)O)cc1)c1c(C)[nH]n(-c2ccccc2)c1=O`: 41.6%.
The same measure for `Cc1c(C(=O)c2ccc(Cl)cc2[N+](=O)[O-])c2ccccn2c1CCC#N`: 17.8%; for `COc1ccc(-n2nc3cc(C)c(N)c(Br)c3n2)cc1`: 18.3%.
Take `COc1ccc2nc3ccccc3nc2c1N`: the inhibition is 66.5% (active).
The same measure for `NC(=O)N/N=C/c1ccc2cccc(OCc3ccccc3)c2n1`: 31.5%; for `Oc1ccc(C=Nc2cccc3ncccc23)c(O)c1`: 27.7%; for `C[n+]1cccc2cccc([O-])c21`: 101% (active).
With `Cc1ccccc1N=Cc1cccc(O)c1O`, the inhibition is 33.2%.
Consider `NC(=O)c1ccc(N=C2C(=O)Nc3ccc([N+](=O)[O-])cc32)cc1`, for which the inhibition was 102% (active).
For the compound `CN(NC(=O)c1ccc(Cl)cc1)c1ncc(C(F)(F)F)cc1Cl`, the inhibition was 2.5%.
On to `O=C1NNC(c2ccccc2)=N/C1=C\c1ccccc1Cl`, for which the inhibition is 101% (active).
With `O=C(CSc1nnc(-c2ccco2)c(-c2ccco2)n1)c1ccccc1`, the inhibition was 76.2% (active).
In the case of `O=C1CC(c2ccco2)CC(O)=C1C=Nc1cc(Cl)ccc1Cl` (stereo not given), the inhibition was 17.2%.
For the compound `Cc1ccc2cc(C(c3nnnn3C(C)(C)C)N3CCCCCC3)c(=O)[nH]c2c1` (stereo not given), the inhibition was 0.1%.
The figure for `COC(=O)Cn1c2ccc(C)cc2c2nc(C)sc21` is 30.1%; for `Cc1ccc(-n2cccn2)c([C@@H]2C[C@H]3CN(C)C(=O)[C@]34CCCN24)c1` it is 8.1%.
Turning to `COc1cccc(CNc2cccc3cccnc23)c1O`, the inhibition is 43.5% (active).
Consider `COn1c(C)c(C)c2c3nonc3ccc21`, for which the inhibition was 19.1%.
The figure for `Cc1c(Br)c(O)c(Br)c2sc(=O)oc12` is 49.6% (active).
The figure for `C=CCNc1nc(NCc2ccccc2)c(C#N)c2c1CN(C)CC2` is 36.6%.
In the case of `O=C(O)/C=C/c1cn(-c2ccccc2)nc1-c1cc2ccccc2o1`, the inhibition was 10.4%.
For the compound `O=C1/C(=C\c2ccco2)SC(=S)N1C1CCS(=O)(=O)C1` (stereo not given), the inhibition was 39.6%.
Turning to `COc1ccc2c(c1)Cc1sc(NC(C)=O)nc1-2`, the inhibition is 41.3%.
The figure for `COc1ccc2nc(-c3ccco3)c(-c3ccco3)nc2c1` is 76.8% (active); for `COc1cc(=O)n(C)c2c(OCC3OC(C)(C)OC3(C)C)cccc12` (stereo not given) it is 11.2%.
`Fc1ccc(NC(=S)Nc2cccc3ccccc23)cc1`: the inhibition is -2.8%.
`Oc1ccc(NC(=S)Nc2ccc(O)cc2)cc1`: the inhibition is 19.5%.
On to `O=C(O)c1cc(-c2ccco2)nn1-c1ccc(Cl)cc1`, for which the inhibition was 54.7% (active).
On to `CC(=O)OCCCNc1cc(SCc2ccco2)c2nonc2c1[N+](=O)[O-]`, for which the inhibition is 40.6%.
The figure for `CN1C(=O)N(C)c2ccc(C=O)c3cccc1c23` is 22.2%; for `Cc1[nH]n(-c2ccccc2)c(=O)c1/C=N/N(C)c1ccccc1` it is 73% (active).
The same measure for `COc1ccc(-n2c(N)c(C(=O)NCC3CCCO3)c3nc4ccccc4nc32)c(OC)c1` (stereo not given): -13.9%.
`S=c1[nH]nc(-c2cccnc2)n1/N=C/C=C/c1ccco1`: the inhibition is 15.4%.
The same measure for `CCc1cccc(NC(=S)Nc2cccc3ccccc23)c1`: 15%.
The figure for `CCOc1cc2c(C#N)c(N3CCCCC3)nc(N)c2c(N)n1` is 101% (active); for `CCN(CC(=O)c1c(N)n(C)c(=O)n(C)c1=O)c1cccc2ccccc12` it is -12.9%.
Regarding `COc1ccc(C(=O)N2CCC(O)(c3ccc(F)cc3)CC2)cc1OC`, the inhibition is -18.3%.
As for `COc1ccccc1/C=N/NC(=O)c1ccc(CN2C(=O)c3cccc4cccc2c34)cc1`, the inhibition is -17.1%.
Turning to `Cc1cc(C)c(S(=O)(=O)Nc2cc(SCC(=O)O)c(O)c3ccccc23)cc1C`, the inhibition is 43.1% (active).
Regarding `CC(C)c1ccc(S(=O)(=O)/N=C2/C=CC(=O)c3ccccc32)cc1`, the inhibition is 102% (active).
In the case of `Nc1ccc(O)cc1C(=O)OCC(=O)c1ccc(C2CCCCC2)cc1`, the inhibition was 29.2%.
Consider `CCOc1cc(CNc2ccccc2SC)ccc1O`, for which the inhibition was 65.8% (active).
The figure for `O=C(NCc1ccccc1)Nc1cccn(Cc2ccccc2F)c1=O` is -5%; for `CCOc1ccc(S(=O)(=O)N2CCCC(C(=O)NCc3ccco3)C2)cc1` (stereo not given) it is 4.2%.
`S=c1[nH]nc(-c2cc(-c3ccccc3)n[nH]2)n1/N=C/c1ccc(Cl)c(Cl)c1`: the inhibition is 12.5%.
On to `Cc1cc(-c2csc(NC(=O)c3ccc(C#N)cc3)n2)c(C)n1Cc1ccco1`, for which the inhibition is 21.4%.
The same measure for `Cc1nc2ccccc2c(=O)n1/N=C/c1ccc(O)c(O)c1O`: 81.7% (active).
For `Oc1cccc2c(NC(=S)Nc3ccc(OC(F)F)cc3)cccc12`, the inhibition is 27.3%.
For `O=C1C=C(N(CCO)Cc2ccccc2)c2ccccc2C1=O`, the inhibition was 101% (active).
For `NC(=O)CC(NC(=O)Cc1ccc(Br)cc1)c1ccc(NCCOc2ccccc2)c([N+](=O)[O-])c1` (stereo not given), the inhibition is 10.7%.
In the case of `Cc1[nH]n(-c2ccccc2)c(=O)c1C(C[N+](=O)[O-])c1ccc(Br)cc1` (stereo not given), the inhibition is 101% (active).
Take `Cc1ccc(Nc2nc(=O)c3cc([N+](=O)[O-])ccc3s2)cc1`: the inhibition is 24.2%.
On to `CN(C)/C=C1/Oc2c(ccc3ccccc23)C1=O`, for which the inhibition is -1.2%.
With `CC(C)NC(=S)Nc1cccc2cnccc12`, the inhibition is -0.7%.
On to `COc1ccc(-c2cc(-c3ccccc3)n3ncnc3n2)cc1`, for which the inhibition is 5.5%.
The figure for `S=C(Nc1ccc2nsnc2c1)N1CCCCC1` is 18.3%.
The figure for `N#Cc1c(N)n(CCOC(=O)c2ccc(Cl)cc2)c2nc3ccccc3nc12` is -17.7%; for `O=c1[nH]c(N2CCN(c3ccccc3)CC2)nc2c1CCC2` it is 8.8%; for `COc1ccc(N2C3=C(CC4=C2CCCC4=O)C(=O)CCC3)cc1` it is 19.3%.
The figure for `O=C(CCc1ccccc1)NNc1cc(N2CCCCC2)nc(N2CCCCC2)n1` is 50% (active); for `COc1ccc(NC(=S)Nc2ccc3nccnc3c2)cc1` it is 8.4%.
In the case of `COc1ccccc1NC(=O)Nc1ccnn1Cc1cccs1`, the inhibition was 16.5%.
For the compound `CCOC(=O)c1c(NC(=O)c2ccco2)n(C2CCCCC2)c2nc3ccccc3nc12`, the inhibition is 63.5% (active).
Turning to `COc1ccc(NCc2ccc([N+](=O)[O-])s2)c(OC)c1`, the inhibition is 87% (active).
For the compound `COC(=O)/C(=C\Nc1ccc(Cl)cc1Cl)NC(=O)c1ccc(OC)cc1`, the inhibition was 22.8%.
With `Cc1cc(C)c(C(N)=O)c(Nc2cccc3ccccc23)n1`, the inhibition is 24.4%.
The figure for `CN1c2ccccc2C(C)(C)C12C=Nc1c(cc(N3CCOCC3)c3ccccc13)O2` (stereo not given) is 45.2% (active); for `CCC(C(=O)O)n1nnc(-c2ccc(OCc3ccccc3)c(OC)c2)n1` (stereo not given) it is 2%.
The same measure for `Cc1ccc(C)n1-c1nccc(-c2cccs2)n1`: 21.2%; for `Oc1ccc(NCc2cccc(OCc3ccccc3)c2)cc1`: 81.1% (active); for `Cc1cccc(S(=O)(=O)C(C#N)c2nc3ccccc3nc2N2CC(C)OC(C)C2)c1` (stereo not given): 3.9%.
The figure for `N#C/C(=C/c1ccc(-c2ccccc2)o1)c1nc(-c2cccs2)cs1` is -4.5%; for `COC(=O)c1cc2c(C)[nH]c(C)c2cc(C(=O)OC)c1=O` it is 13.6%; for `Oc1ccc(N=Cc2c(O)ccc3ccccc23)cc1` it is 21.9%.
For `Oc1c(C=Nc2cccc3nsnc23)ccc2ccccc12`, the inhibition is 98% (active).
Take `Cn1c(=O)n(C)c2cc(S(=O)(=O)NCCO)ccc21`: the inhibition is 13.1%.
The figure for `COCCN(CCOC)S(=O)(=O)c1ccc(C(=O)Nc2nc3c(s2)CCc2ccccc2-3)cc1` is 30.1%; for `O=C1/C(=C/c2ccco2)Oc2c1ccc(O)c2CN1CCCCC1` it is 9.4%.
As to `COc1cc2c(C#N)c(N3CCN(c4ccccc4OC)CC3)nc(N)c2c(N)n1`, the inhibition is 19.7%.
The same measure for `C=CCOc1c(Cl)cc(CNc2ccc3[nH]c(=O)[nH]c3c2)cc1OC`: 41.5%; for `COc1ccc(-n2c(N)c(C(=O)NCc3ccco3)c3nc4ccccc4nc32)cc1OC`: 33.2%; for `Oc1ccc2ccccc2c1C=NCc1ccccc1`: 38.6%.
The same measure for `O=C(CNc1ccc2ccccc2c1)N/N=C/c1cc2ccccc2nc1Cl`: 37.3%; for `CN(C)c1cc(Nc2cccc(O)c2)c([N+](=O)[O-])c2nonc12`: 43.3% (active).
The same measure for `COc1ccc(CC2S/C(=N/N=C/c3ccccc3O)NC2=O)cc1` (stereo not given): 19%; for `N#CC1=C(N)N2C(=C(C#N)C1c1ccc(Br)cc1)Nc1ccccc12` (stereo not given): 20.4%.
Take `COc1cccc(Cn2cccc(NC(=O)Nc3ccccc3C)c2=O)c1`: the inhibition is 31.1%.
`Fc1ccc(NC(=S)Nc2cccc3cnccc23)cc1`: the inhibition was 9.9%.
Turning to `CCC(=O)OCCNc1cc(Sc2nccn2C)c2nonc2c1[N+](=O)[O-]`, the inhibition was 24.5%.
The same measure for `O=[N+]([O-])c1c(NCCCO)cc(Sc2ccc(Cl)cc2)c2nonc12`: 42.6% (active).
The figure for `Fc1ccc(-c2nc3cnccn3c2NC2CCCC2)cc1` is -43.2%; for `COc1ccc(S(=O)(=O)N(C)c2ccc(C(=O)NCc3ccccn3)cc2)cc1` it is 4.9%.
The same measure for `CC1=NN(c2ccccc2)C(=O)/C1=C/c1ccc(Cl)cc1`: 58.2% (active); for `COc1ccccc1Oc1c(C)oc2c(CN3CCN(C)CC3)c(O)ccc2c1=O`: 7%.
With `Cc1ccc(/C=c2\sc3nc(-c4ccco4)nn3c2=O)o1`, the inhibition was 83.3% (active).
